FECH inh: inhibitors of human ferrochelatase; calls only at 10 µM (by protocol); actives 3.3% (n = 20,000); AID 1671448; P22830; purified FECH, Ni-mesoporphyrin absorbance 550 nm;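 active means enzyme reaction rate more than 3 SD below the solvent-only control wells on the same plate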;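 further: lower slope than DMSO wells means FECH inhibition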
Target sequence (P22830 whole entry, looked up): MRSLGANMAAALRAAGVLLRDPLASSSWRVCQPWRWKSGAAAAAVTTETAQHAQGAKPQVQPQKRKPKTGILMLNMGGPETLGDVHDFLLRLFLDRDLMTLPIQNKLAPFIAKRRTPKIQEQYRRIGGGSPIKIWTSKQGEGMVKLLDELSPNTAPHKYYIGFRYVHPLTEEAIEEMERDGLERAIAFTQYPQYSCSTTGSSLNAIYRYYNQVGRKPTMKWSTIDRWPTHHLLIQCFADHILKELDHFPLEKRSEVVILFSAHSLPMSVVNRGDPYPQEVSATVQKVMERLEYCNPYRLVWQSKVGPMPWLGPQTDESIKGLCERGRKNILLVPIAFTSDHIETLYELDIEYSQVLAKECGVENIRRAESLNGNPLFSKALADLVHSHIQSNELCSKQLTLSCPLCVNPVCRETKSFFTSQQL
Calls only. The full list was thinned out, with hits kept by preference.

Results for Cc1cccc(-c2ncc(CNCCCC3CCOC3)cn2)c1 (stereo not given) ?
FECH inh: inactive

What do the screens show for `COc1ccc(N2C(=O)CCS2(=O)=O)cc1S(=O)(=O)Nc1ccc(NC(C)=O)cc1`?
FECH inh: inactive

What do the screens show for `COc1ccc(NCc2cc(=O)n3[nH]c(NCc4ccc(F)cc4)nc3n2)cc1`?
FECH inh: inactive

How did Cc1sc2ncnc(Nc3ccccc3F)c2c1S(=O)(=O)N1CCCCC1 do in these assays?
FECH inh: inactive

Results for CC(=O)c1cccc(-c2ccnc3[nH]ccc23)c1 ?
FECH inh: active

What do the screens show for `CC(C)OCCCNc1nc(Nc2ccc(F)cc2)c2cnn(-c3ccccc3)c2n1`?
FECH inh: inactive

Results for C=CCNC(=O)c1ccccc1NC(=O)CN1c2ccc(C(C)C)cc2-c2ccccc2S1(=O)=O ?
FECH inh: inactive

Results for Cn1c(=O)n(Cc2ccncc2)c(=O)c2cnc(-c3ccncc3)nc21 ?
FECH inh: inactive

Results for CCCN(c1nc2nc(C)cc(C)n2n1)S(=O)(=O)c1ccccc1 ?
FECH inh: inactive

How did Cc1ccc(-c2nc3cccnc3n2CCNS(=O)(=O)c2ccc(C(C)C)cc2)cc1 do in these assays?
FECH inh: inactive

Results for CCOc1ccc(NCc2cc(=O)n3[nH]c(NCc4ccccc4)nc3n2)cc1 ?
FECH inh: inactive

Results for CCc1ccc2c(c1)-c1ccccc1S(=O)(=O)N2CC(=O)Nc1ccccc1C(=O)N1CCCC1 ?
FECH inh: inactive

How did CCOc1ccccc1C(=O)Nc1ccccc1SCc1cc(=O)n2c(ncn2C(C)C)n1 do in these assays?
FECH inh: inactive

Results for O=C(CCN1CCCCO1)NCCNC(=O)c1ccc(F)cc1 ?
FECH inh: inactive

Results for COc1ccc(-c2ncc3c(=O)n(Cc4cccnc4)c(=O)n(C)c3n2)cc1 ?
FECH inh: active

Results for c1ccc2nc(Cn3cnnc3)ccc2c1 ?
FECH inh: inactive

Results for C=C(C)COc1ccc(C(=O)NC(C)Cc2cnccn2)cc1 (stereo not given) ?
FECH inh: active

What do the screens show for `Cc1ccc(-c2nc3cccnc3n2CCNS(=O)(=O)c2ccc(C)c(C)c2)cc1`?
FECH inh: active

How did COc1ccc(Nc2nc(N3CCOCC3)nc3c2cnn3-c2ccccc2)cc1 do in these assays?
FECH inh: inactive

How did Cc1[nH]cnc1C(=O)N1CCC(n2nccc2NC(=O)C2CC2)CC1 do in these assays?
FECH inh: inactive

How did Cc1cc(C)c(CN2CCN(Cc3ccccc3C)S2(=O)=O)c(C)c1 do in these assays?
FECH inh: inactive

Results for Cc1ccc(N(Cc2nc3nc(C)cc(C)n3n2)S(=O)(=O)c2ccc(C)cc2)cc1 ?
FECH inh: inactive

What do the screens show for `CCC(=O)Nc1cc(C)nn1-c1ncnc2c1cnn2-c1ccc(F)cc1`?
FECH inh: inactive

Results for O=c1cc(CNCc2ccccc2)nc2nc(NCc3ccccc3)[nH]n12 ?
FECH inh: active

What do the screens show for `CC(C)(C)c1ccc(-c2nc3nc(CNc4ccc(Cl)cc4)cc(=O)n3[nH]2)cc1`?
FECH inh: inactive

Results for COc1ccc(CNc2nc3nc(CNc4ccc(C)c(C)c4)cc(=O)n3[nH]2)cc1 ?
FECH inh: inactive

What do the screens show for `Cc1cccc(N(Cc2nc3nc(C)cc(C)n3n2)C(=O)CCc2ccccc2)c1`?
FECH inh: inactive

What do the screens show for `Cc1ccc2[nH]c(CN(C)Cc3nc(-c4cccnc4)no3)nc2c1C`?
FECH inh: active

Results for Cc1cccc(OCC(=O)Nc2cc(N3CCCS3(=O)=O)ccc2C)c1 ?
FECH inh: active

How did CCOC(=O)c1ccc(NS(=O)(=O)c2cc(N3C(=O)CCS3(=O)=O)ccc2OC)cc1 do in these assays?
FECH inh: inactive

How did c1ccc(Cc2nnc3sc(C4CCOC4)nn23)cc1 (stereo not given) do in these assays?
FECH inh: inactive

How did Cc1ccc(NC(=O)CN2CCCN(Cc3ccc(Cl)cc3)S2(=O)=O)cc1 do in these assays?
FECH inh: inactive

How did O=C(O)[C@H]1C[C@H](C(=O)N2CCOCC2)CN(Cc2cc3ccccc3o2)C1 do in these assays?
FECH inh: inactive

Results for O=C(NC1CC(=O)N(CCc2ccccc2)C1)c1[nH]cnc1-c1ccccc1 (stereo not given) ?
FECH inh: inactive

How did O=C(CN1CCCN(Cc2cccc(Cl)c2)S1(=O)=O)Nc1ccccc1 do in these assays?
FECH inh: inactive

What do the screens show for `CCCCC1CCC(C(=O)Nc2cc(C)nn2-c2ncnc3c2cnn3-c2ccc(C)cc2C)CC1` (stereo not given)?
FECH inh: inactive

What do the screens show for `Cc1cccc(-c2cc(N3CCN(S(=O)(=O)c4ccc(CC(C)C)cc4)CC3)ncn2)c1`?
FECH inh: active

How did CCOc1ccccc1-c1nc(Cn2c(=O)c3cnc(-c4ccc(C)cc4)nc3n(C)c2=O)c(C)o1 do in these assays?
FECH inh: inactive

Results for Cc1ccc(C2=CC(c3ccc(Cl)cc3)n3nc(NC(=O)CCc4ccccc4)nc3N2)cc1 (stereo not given) ?
FECH inh: inactive

What do the screens show for `CCCCNC(=O)CC1CCN(S(=O)(=O)c2ccccc2)CC1`?
FECH inh: inactive

What do the screens show for `CCCc1cc(=O)n2[nH]c(CNc3cc(Cl)ccc3C)nc2n1`?
FECH inh: active

Assay outcomes: PubChem BioAssay, Corson Lab, School of Medicine, Indiana University
